In PubChem BioAssay (NCI):
The panel holds about 83,000 compounds, 20% with a hit somewhere; the sample as a whole holds those more often.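 Single-concentration screen, 48 h exposure, 96-well plates. Endpoint: percent growth. Below 10 = active.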 Values without a mark were called inactive. The source made the active and inactive calls.

Key:
Test in all cases: NCI-60 one-dose screen, 48 h (100 = growth as untreated, 0 = no growth, -100 = all killed)
Settings in all cases: 10 µM
SK-MEL-2 melanoma = test system: SK-MEL-2 melanoma
EKVX NSCLC = test system: EKVX NSCLC
SN12C renal = test system: SN12C renal
UO-31 renal = test system: UO-31 renal
TK-10 renal = test system: TK-10 renal
ACHN renal = test system: ACHN renal
CAKI-1 renal = test system: CAKI-1 renal
A498 renal = test system: A498 renal
CCRF-CEM leukemia = test system: CCRF-CEM leukemia
MOLT-4 leukemia = test system: MOLT-4 leukemia

| SMILES | growth (SK-MEL-2 melanoma) | growth (EKVX NSCLC) | growth (SN12C renal) | growth (UO-31 renal) | growth (TK-10 renal) | growth (ACHN renal) | growth (CAKI-1 renal) | growth (A498 renal) | growth (CCRF-CEM leukemia) | growth (MOLT-4 leukemia) |
| --- | --- | --- | --- | --- | --- | --- | --- | --- | --- | --- |
| O=C(Nc1cc(Cl)cc2c1-c1ccc(Cl)cc1C2O)C(Cl)Cl (stereo not given) | 110% | 69% | 82.2% | 74% | 118% | 61.9% | 67.5% | 74.4% | 69.1% | 78.8% |
| COc1cc(/C=C2\CCCC3=C2N=C2SC(C)=CN2C3c2cc(OC)c(OC)c(OC)c2)cc(OC)c1OC (stereo not given) | -19.6% (active) | 19.6% | -23.6% (active) | -37.2% (active) | 2.25% (active) | -78.6% (active) | 11.1% | -30.9% (active) | 1.41% (active) | 1.02% (active) |
| COc1cc(NC(=O)C2=C(N3CCOCC3)/C(=C/c3ccc(Cl)cc3)CC2)cc(OC)c1OC | 85.4% | 93.4% | 83.4% | 72.8% | 121% | 93.5% | 84.6% | 98.3% | 39.8% | 49.3% |
| COc1ccc(/C=C2\CCCC3=C2N=C2SC(C)=CN2C3c2ccc(OC)cc2)cc1 (stereo not given) | 98.6% | 99.4% | 104% | 82.1% | 116% | 106% | 96.4% | 76.8% | 104% | 103% |
| O=S(=O)(Oc1ccc(-c2ccc3sccc3c2)cc1)c1ccccc1 | 111% | 95.8% | 97.7% | 97.7% | 99.8% | 112% | 87% | 89.2% | 98.9% | 91.7% |
| CCOC(=O)/C(=C(\C)N)C1CC(=O)NC1=O (stereo not given) | 123% | 102% | 96.5% | 87.9% | 118% | 94% | 98.2% | 107% | 96.2% | 104% |
| Oc1ccc(/C=N/N=C2c3ccccc3-c3ccccc32)c(O)c1 | 80.9% | 78.4% | 56.1% | 56.1% | 108% | 70.1% | 66.8% | 95.6% | 60.4% | 77.9% |
| COc1ccc(/C=C2/SC(=S)NC2=O)c(OC)c1OC | 87.4% | 65.9% | 78.7% | 42.5% | 81.3% | 77.4% | 64.3% | 54.2% | 76.8% | 90.1% |
| CN(C)c1ccc(/C=N/NC(=O)c2cccc3ccccc23)c(Cl)c1 | 28% | 45.2% | 42.9% | 57.5% | 63.8% | 51.2% | 48.5% | -3.25% (active) | 10.1% | 15.5% |
| COc1ccc(NC(=O)C2CC3C=CC2C3)c([N+](=O)[O-])c1 (stereo not given) | 104% | 101% | 91.6% | 92.4% | 109% | 98.4% | 92.6% | 103% | 95.6% | 86.8% |
| CCCN1CN2C(=O)N3CN(CCC)CN4C(=S)N(C1)C2C34 (stereo not given) | 102% | 95.2% | 100% | 94.6% | 93.2% | 94.4% | 90.4% | 108% | 94.9% | 103% |
| CC(=O)Nc1ccc2c(c1)C(=O)c1cccc(C(=O)O)c1-2 | 115% | 107% | 109% | 111% | 116% | 105% | 94.9% | 120% | 103% | 107% |
| O=C(COc1cccc(/C=C2\CSc3ccc(Cl)cc3C2=O)c1)c1ccc(Cl)cc1 | 44.2% | 70.3% | 79.7% | -7.04% (active) | 127% | 81.7% | 61.2% | 91.3% | -26.1% (active) | -12.1% (active) |
| O=[N+]([O-])c1cccc(/C=N/NC(=S)NC23CC4CC(CC(C4)C2)C3)c1 | 96% | 71.2% | 83.1% | 89.9% | 96.6% | 49.6% | 89.9% | 97.1% | 86.2% | 96.3% |
| COc1cc2c(cc1NC(=O)C(F)(F)F)-c1ccc(NC(=O)C(F)(F)F)cc1C2 | 105% | 104% | 86.8% | 102% | 94.8% | 62.9% | 96.9% | 97.7% | 97.6% | 105% |
| COc1ccc2cc(-c3nc4ccccc4s3)c(Cl)nc2c1OC | 95.8% | 100% | 99.9% | 64% | 118% | 96.6% | 94.5% | 93.1% | 104% | 92.7% |
| OCC1OC(n2cnc3c(NCc4ccco4)ncnc32)C(O)C1O (stereo not given) | 76% | 65.3% | 7.6% (active) | 20.4% | 41.4% | 4.08% (active) | 14.1% | 9.69% (active) | 6.74% (active) | -4.64% (active) |
| CN1C(=O)C2(Nc3cc(Cl)ccc3S2)c2cc(Cl)ccc21 (stereo not given) | 108% | 79.2% | 82.2% | 56.9% | 125% | 92.3% | 82.2% | 73% | 71.6% | 82.5% |
| CNS(=O)(=O)Oc1ccc(-c2ccc3occc3c2)cc1 | 108% | 38.6% | 97.7% | 90.4% | 98.5% | 99.5% | 93.3% | 102% | 87.7% | 96.2% |
| O=C(CSc1nccc(Nc2cccc3ccccc23)n1)c1ccc(Cl)cc1 | 102% | 76.9% | 82.6% | 49.8% | 112% | 91.7% | 60.3% | 105% | 83.1% | 88.1% |
| Cc1cccc(N=Cc2ccccc2O)c1C | 129% | 93.7% | 89.6% | 105% | 121% | 110% | 92.4% | 106% | 101% | 98.1% |
| Cc1ccc2nc(Cl)c(-c3nc4ccccc4o3)cc2c1 | 94.2% | 88.1% | 104% | 62.9% | 115% | 76% | 105% | 75.6% | 98.1% | 81.4% |
| CCN1C(=O)CC(SC2CC(=O)N(CC)C2=O)C1=O (stereo not given) | 93.6% | 95.9% | 98.6% | 80.2% | 89.4% | 106% | 95.1% | 74.9% | 94.1% | 72% |
| COc1ccc(/C(=N\N)C(=O)c2ccccc2)cc1 (tested in a mixture with another compound) | 112% | 91.4% | 88.5% | 81.1% | 108% | 98.3% | 90.8% | 83.2% | 88.2% | 80.4% |
| CC(=O)C1CCC2C3CC=C4CC(SC(=N)N)CCC4(C)C3CCC12C (stereo not given) | 32.3% | 55.2% | 47.1% | 63% | 66.8% | 54.4% | 62.7% | 78.3% | 6.89% (active) | -5.72% (active) |
| CCC(=O)OC1CCC2C3CCC(=O)OC3C(C)(CCC(=O)O)CC12C (stereo not given) | 12.7% | 8.81% (active) | 55.5% | 47.1% | 47% | 43.9% | -4.08% (active) | -71.5% (active) | -14.8% (active) | -0.59% (active) |
| O=[N+]([O-])c1ccc2ncccc2c1Cl | 77.4% | 119% | 45.6% | 30.2% | 66.7% | 56.2% | 32% | 100% | 12.3% | 30% |
| O=c1oc2c(cc1-c1ccc(F)cc1)C(O)Oc1ccccc1-2 (stereo not given) | 76.1% | 51.2% | 95.4% | 84.1% | 72.3% | 94.4% | 74% | 89.5% | 113% | 68.3% |
